Assay results as given in PubChem BioAssay AID2462 (Broad Institute, 2010).
In all, about 330,000 compounds went through this assay and about 220 (0.067%) were called active.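 Rule for the calls: active = over half of replicate activation scores above 10%, or exactly half above 10 with the replicate mean above 10; inconclusive = replicate mean below 10 yet half the replicates above 10; inactive = over half of replicates below 10.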 The entries come from a sample that favours actives as a whole.

Assay: caspase 3/7 activation in MEF A1-2A-BIM cells, primary screen, A1 inhibitor project, cell-based, luminescence, HTS (AID 2462)
Details: Caspase-Glo 3/7 luminescence, 3 h, stronger effect = higher value, percent of clofoctol response, vehicle zero, concentration not given here

Caspase activation, active:
Nc1ccccc1SC(C[N+](=O)[O-])c1ccccc1 (stereo not given) 9.45%, CCCc1ccc(OCc2ccc(C(=O)N/N=C/c3cccc([N+](=O)[O-])c3)o2)c(OC)c1 16.1%, CC[C@H]1CN2CCc3cc(OC)c(OC)cc3[C@@H]2C[C@@H]1C[C@H]1NCCc2cc(OC)c(OC)cc21 7.26%

Caspase activation, inactive:
CC1CCc2[nH]c3ccc(C(=O)N(C)CC(=O)Nc4cccc(F)c4)cc3c2C1 (stereo not given) 0.268%, O=C(NCc1ccccc1)C1CCCN(c2nc3ccsc3c(=O)s2)C1 (stereo not given) -0.382%, O=C(CSc1nc(Nc2ccccc2)nc(N2CCOCC2)n1)Nc1cc(Cl)ccc1O 0.376%, CC(=O)Nc1ccc(C(=O)OCC(=O)Nc2ccc([N+](=O)[O-])cc2C(F)(F)F)cc1 0.347%, COc1cccc(NC(=O)CN(C)C(C)C(=O)Nc2ccc(C#N)cc2)c1 (stereo not given) 0.554%, Cc1c(C(=O)NNC(=O)c2ccncc2)oc2ccccc12 -1.06%, CSc1nnnn1-c1c(C)cc(C)cc1C -0.157%, O=C(O)c1ccn(COc2ccc(Br)cc2)n1 -1.22%, COc1cccc(NC(=O)Cn2c3ccc(F)cc3c3nc4n(c(=O)c32)CCS4)c1 -1.98%, CC(NC(=S)Nc1ccccc1)C1COc2ccccc2O1 (stereo not given) -0.247%, C=CCC1(C#N)C(=S)NC(C)=C(C(=O)OCC)C1c1ccccc1 (stereo not given) 0.0109%, CCOC(=O)c1cnc(-n2nc(C)cc2C)nc1NNc1cc(C)nc(-c2ccccc2)n1 -0.244%, Cc1cc(=O)[nH]c(S)c1C#N 0.51%, CCOCCn1[nH]c2ccccc2c1=O -0.169%, FC(F)(F)c1ccnc(Oc2ccc(C3=NCCS3)cc2)c1 -5.34%, Cc1ccc(CNC(=O)CCS(=O)(=O)c2ccc3c(c2)CC(C)N3C(=O)C2CC2)o1 (stereo not given) 3.53%, CCOc1ccccc1-n1c(SCC(=O)NCc2ccco2)nnc1-c1ccncc1 -0.681%, CCc1ccc(/C=N/NC(=O)c2ccc(OC3CCCC3)cc2)s1 -0.334%, Cc1ccc(-n2ncc3c2CC(C)(C)CC3NC(=O)Cc2c(C)noc2C)cc1 (stereo not given) 1.06%, Cc1ccc(S(=O)(=O)N(CC(O)CN2C(=O)NC(C)(C)C2=O)c2cccc([N+](=O)[O-])c2)cc1 (stereo not given) 0.0755%, CCOc1ccc(NC(=O)CC2C(=O)N(c3ccccc3)C(=O)N2CCOC)cc1 (stereo not given) 0.358%, CC(C)n1cnc2c(NCc3ccccc3)cc(N[C@@H](CO)Cc3ccccc3)cc21 -2.12%, O=C(Nc1ccc(Cl)c(Cl)c1)c1ccccc1NC(=O)C1CC=CCC1C(=O)O (stereo not given) -2.01%, COc1cc(C(=O)NC2CCN(Cc3ccccc3)CC2)cc(Cl)c1OC(C)C -0.406%, C=CCOc1c(CNn2cn[nH]c2=S)cccc1OC 0.398%, O=C(Cn1ccc2cc(S(=O)(=O)N3CCCC3)ccc21)NCc1ccccc1 -0.143%, CCOC(=O)CSc1nc(C)cc2c1C(=O)OC2 0.711%, O=C(NC1CCCCC1)C1CCC(CNS(=O)(=O)c2ccccc2)CC1 (stereo not given) 0.134%, N#CCSc1nc(-c2ccccc2)nc2ccc(F)cc12 1.31%, COc1ccc(-c2n[nH]c3c2CN(C(=O)c2ccc(F)cc2)CC3)cc1 1.44%, Cc1ccc(CC2C(=O)N(c3ccc(F)cc3)C(=O)C2C)cc1 (stereo not given) 0.618%, CCc1ccc(OCC2c3cc(OC)c(OC)cc3CCN2C(C)=O)cc1 (stereo not given) 0.768%, NC1=NC(=O)C(Cc2cccc(Cl)c2)S1 (stereo not given) -0.108%, CC1(C)COC(c2cccn2Cc2ccccc2Cl)=N1 -0.0448%, O=C(C1CCCO1)N1CCN(C(=S)NC2CC2)CC1 (stereo not given) -0.789%, COc1ccc(C[C@H]2CN3C(=NC[C@H]3C)N2CCNC(=O)CCC2CCCCC2)cc1 0.277%, CCN(CC(=O)Nc1ccc(OC)cc1)C(=O)CSCc1ccc(C)cc1 -0.709%, COc1ccc(CNC(=O)c2cc(C(=O)C3CC3)c[nH]2)cc1 -0.0151%, CC(C)(C)N(Cc1ccccc1)C(=O)COC(=O)CCc1c[nH]c2ccccc12 -1%, CCCCc1ccc(NC(=S)N2CCCC(CO)C2)cc1 (stereo not given) -0.669%, Cc1cccc(NS(=O)(=O)c2ccc(C)c(C(=O)NCC(c3ccccc3)N(C)C)c2)c1 (stereo not given) 1.2%, CCC(C)NC(=O)N[C@@H](CCSC)C(=O)O (stereo not given in full) 0.604%, Cc1[nH]n(-c2ccccc2)c(=O)c1CCOC(=O)c1ccc(C(F)(F)F)cc1 0.514%, CN(C)C(=O)Cn1c(=O)n(S(=O)(=O)c2ccccc2)c2ccccc21 -0.645%, Cc1cccc(C(=O)NCc2nnc(SC(C)C(=O)Nc3nnc(C)s3)n2C)c1 (stereo not given) 0.308%, CCOc1ccc(Br)cc1S(=O)(=O)Nc1ccc(S(=O)(=O)Nc2cc(C)on2)cc1 1.21%, COc1ccc(CNC(=O)c2ccc(NS(=O)(=O)c3ccc4[nH]c(=O)[nH]c4c3)cc2)cc1OC -0.468%, COC(=O)Cn1cc(/C=C/[N+](=O)[O-])c2ccccc21 1.03%, Cc1ccc(-n2ncc3c2CC(C)(C)CC3NC(=O)CCc2cnn(C)c2)cc1 (stereo not given) 0.222%, Cc1cccc(N2CC(C(=O)Nc3ccccc3N3CCCC3)CC2=O)c1C (stereo not given) -0.198%, Cc1ccc(/C=C/C(=O)OCC(=O)NCc2ccc(Cl)cc2)o1 -0.527%, CCOc1ccccc1NC(=O)NC1CCCCCCC1 -0.841%, CSc1cc(C)[nH]c(=O)n1 -0.248%, COC(=O)C(=Nc1ccccc1)/C(C(=O)C(=O)N(C)c1ccccc1)=C(\O)c1ccc(Cl)cc1 -1%, CCCS(=O)(=O)N1CCN=C1SCc1cccc(F)c1 -0.156%, CC(C)(C)OC(=O)N[C@H](C(=O)OC(C)(C)C)c1ccc(Br)cc1 -0.98%, COC(=O)[C@H]1Cc2cnoc2C[C@]1(C)C(=O)O -0.157%, CNC(=O)COc1ccc(S(=O)(=O)Nc2ccccc2)cc1 -0.951%, Cn1c(CCCOc2ccc(Cl)cc2Cl)n[nH]c1=S -0.629%, N#CCOc1ccc(C2=NO[C@@H]3[C@@H]4C[C@@H]([C@H]5C(=O)N(c6ccc7c(c6)OCO7)C(=O)[C@@H]45)[C@H]23)cc1 0.442%, CCOC(=O)c1c(C)n(C)c2ccc(OC)c(NS(=O)(=O)CC)c12 -0.135%, Cc1cc(NC(=O)CN2C(=O)NC(C)(CCc3ccccc3)C2=O)no1 (stereo not given) -0.914%, CCC1CCCCN1CCCNC(=O)c1cc2c(Cl)nc3ccccc3c2s1 (stereo not given) -0.978%, O=C(COc1ccc([N+](=O)[O-])cc1Cl)Nc1ccc2[nH]c(=O)[nH]c2c1 -0.19%, O=C(NCc1ccccc1)C1=C[C@@H](C2CCCCC2)C[C@@H](OCc2ccc(CO)cc2)O1 1.39%, O=C(O)CC1S/C(=N\N=C/c2ccccc2O)N(c2ccc(O)cc2)C1=O (stereo not given) 0.687%, O=C(N/N=C/c1cccc(OCc2ccccc2)c1)c1ccc(Br)o1 0.285%, CCS(=O)(=O)c1cc([N+](=O)[O-])c(Sc2ccccc2N)s1 1.52%, O=C(c1cc2ccccc2o1)N1CCN(S(=O)(=O)c2ccc(Cl)s2)CC1 -0.105%, Cc1cc(NC(=O)CSc2nnc(-c3ccco3)n2N)no1 -0.817%, Cc1ccc2cc3cc(C(=O)N4CCCCCC4)oc3nc2c1 0.083%, O=C1CCCc2nn(-c3ccccc3)nc21 -0.0976%, CC(=O)N(CN1C(=O)C2C3C=CC(C3)C2C1=O)c1cccc(Cl)c1 (stereo not given) 0.192%, CN1CCN(CC(=O)C23CC4CC(CC(C4)C2)C3)CC1 -0.618%, Cc1ccc(C(C[N+](=O)[O-])c2c(C)cc3ccccn23)cc1 (stereo not given) 1.62%, COc1cc2c(cc1NC(=O)CN1CCN(S(=O)(=O)c3ccc(F)cc3)CC1)oc1ccccc12 -0.105%, O=S(=O)(Nc1ccc(-c2ccc(N3CCOCC3)nn2)cc1)c1cc(Cl)ccc1Cl 0.476%, Cc1cc(C)nc(NNC2=CC(=O)CC(C)(C)C2)n1 -0.196%, Cn1c(C(=O)O)ccc1S(=O)(=O)N(Cc1ccccc1)Cc1ccccc1 -0.442%, CCCc1cc(C(=O)Nc2ccc(Cl)cn2)cs1 -8.84%, CC(=O)Nc1cccc(NC(=O)c2ccc3c(c2)CCN3S(C)(=O)=O)c1 0.604%, Cc1ccc(N/N=C2\COC(C)(C)CC2=O)cc1 0.0616%, CCC1(C(=O)c2ccccc2)C(c2cccc([N+](=O)[O-])c2)C1(C(=O)OC)C(=O)OC (stereo not given) -0.612%, O=S(=O)(c1ccccc1)N(Cc1cccc(F)c1)c1ccccc1 0.447%, O=C(c1ccc(F)cc1)c1c[nH]c(C(=O)NCc2cccnc2)c1 0.0496%, O=C(CCc1n[nH]c(=O)[nH]c1=O)N/N=C/c1ccc(Br)o1 -0.493%, CCOC(=O)C1=C(CN2CCc3ccccc32)NC(=O)NC1c1cc(C)ccc1C (stereo not given) -0.324%
